In the library only some 12% were active in any assay of this set; here they are far more common.
PI5P4Ka inh = inhibitors of human PI5P4K alpha. max response, %. P48426. 330,000 tested, 1.2% active. PI5P4Kalpha enzyme, ADP-Glo luminescence, 60 min; stronger effect = lower value; active = max response of -50% or lower; inconclusive = between -30% and -50%; inactive = -30% or higher; also: value at the top dose of about 77 µM; % is scaled to controls: 0 for no effect and ±100 for the full control effect
Target sequence (P48426 whole entry, looked up): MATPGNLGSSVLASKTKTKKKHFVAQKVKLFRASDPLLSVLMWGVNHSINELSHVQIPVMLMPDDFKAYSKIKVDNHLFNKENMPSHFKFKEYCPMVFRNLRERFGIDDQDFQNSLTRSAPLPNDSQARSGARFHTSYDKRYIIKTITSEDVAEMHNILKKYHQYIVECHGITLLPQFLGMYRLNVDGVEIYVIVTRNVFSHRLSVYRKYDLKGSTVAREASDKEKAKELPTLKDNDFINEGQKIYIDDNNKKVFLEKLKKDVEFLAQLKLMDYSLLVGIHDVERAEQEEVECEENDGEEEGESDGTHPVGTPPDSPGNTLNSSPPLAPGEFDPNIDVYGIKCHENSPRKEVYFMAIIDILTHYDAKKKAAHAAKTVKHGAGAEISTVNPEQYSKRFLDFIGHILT
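Reactions run in 0.038 M HEPES pH 7.4, 0.28 mM EGTA, 0.1% CHAPS and 5% DMSO, with PI5P4Kalpha, substrate, compound and 5 microM ATP final, one hour at room temperature. Readout is ADP-Glo luminescence.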
PLK1 PBD block = inhibitors of human PLK1 polo-box domain binding; P53350; Plk1 PBD binding of FITC phosphopeptide, fluorescence polarization; Potency, µM, inactives show max response, negative = inhibition, usual class: inhibitors; 360,000 tested, 2.8% active; also: potency is read from the fitted curve at half-maximal effect; series mostly up to about 57 µM; % is scaled to controls: 0 for no effect and ±100 for the full control effect; nearly all actives have a fitted effect of over 65% in size
G9a inh = G9a (human) methyltransferase inhibition | Q96KQ7 | G9a H3K9 monomethylation, AlphaScreen, 2 h | Potency, µM (titrated, usually from 102 µM), for inactives: at the top dose activity, negative = inhibition, actives largely listed as inhibitors | 350,000 tested, 8.8% active; also: potency is read from the fitted curve at half-maximal effect; % is scaled to controls: 0 for no effect and ±100 for the full control effect; nearly all actives have a fitted effect of over 75% in size
Target sequence (Q96KQ7 913-1193 limits assumed): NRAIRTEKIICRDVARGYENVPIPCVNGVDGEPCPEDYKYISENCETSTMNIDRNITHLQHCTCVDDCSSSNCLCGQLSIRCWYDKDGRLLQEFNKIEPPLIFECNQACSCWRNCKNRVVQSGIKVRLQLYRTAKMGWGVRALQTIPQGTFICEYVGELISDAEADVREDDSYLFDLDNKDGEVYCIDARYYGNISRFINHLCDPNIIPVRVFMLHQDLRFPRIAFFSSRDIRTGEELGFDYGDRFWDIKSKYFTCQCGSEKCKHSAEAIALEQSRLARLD
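Using a bead-based AlphaScreen, monomethylated H3K9 product from 2 h room-temperature reactions (G9a 20 nM, peptide 500 nM, SAM 20 uM) was detected with 0.5 ug/mL rabbit anti-H3K9me1 antibody.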
JMJD2A Tudor inh = blocks the human JMJD2A Tudor domain; AlphaScreen JMJD2A-Tudor / H3K4me3 peptide binding; Potency, µM (doses to about 114 µM), without a hit: at the highest dose activity change, negative = inhibition, usual class: inhibitors; 390,000 tested, 4.4% active; also: potency is read from the fitted curve at half-maximal effect; % is scaled to controls: 0 for no effect and ±100 for the full control effect; nearly all actives have a fitted effect of over 50% in size
BAZ2B inh = inhibitors of human BAZ2B bromodomain | Q9UIF8 | AlphaScreen BAZ2B-H3K14Ac peptide displacement | Potency, µM (doses to about 114 µM), without a hit: at the top dose activity change, negative = inhibition, actives largely listed as inhibitors | 360,000 tested, 4.4% active; also: potency is read from the fitted curve at half-maximal effect; % is scaled to controls: 0 for no effect and ±100 for the full control effect; nearly all actives have a fitted effect of over 60% in size
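Protein-peptide AlphaScreen: BAZ2B 50 nM, b-H3K14Ac 50 nM, 1x PBS pH 7.4 + 0.01% Tween-20. Preincubation 30 min RT; cpd 30 min RT (top 110 uM); beads 20 min RT, light-protected.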
HP1b chromo inh = blocks HP1-beta chromodomain binding to methylated histone tails; P83916; AlphaScreen HP1-beta / biotin-H3K9me3 peptide binding; Potency, µM (top dose mostly 114 µM), for inactives: at the top dose activity change, negative = inhibition, most hits filed as inhibitors; 390,000 tested, 0.56% active; AID 540317; also: potency is read from the fitted curve at half-maximal effect; nearly all actives have a fitted effect of over 70% in size
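HP1-beta protein (50 nM final) preincubated 30 min at room temperature with biotinylated H3(1-18)K9me3 peptide (50 nM) in PBS pH 7.4, 0.01% Tween-20, then compound added for 30 min. AlphaScreen streptavidin donor/nickel chelate acceptor beads (10 ug/mL final), 30 min dark, luminescence read.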
* hit, by the source's call; [ ] = dose if it differs, or a comment. Unless noted, calls follow the shape of the dose curve; as a rule, active = well fitted curve in the direction sought with a large enough effect; inconclusive = small, poorly fitted or top-dose-only effect, or another doubt; inactive = no such curve, though single readings can be large; an effect the other way counts as inactive or inconclusive.

Results for CC1CCCC/C1=N\NC(=S)Nc1cccnc1 (stereo not drawn) ?
PI5P4Ka inh: -10; PLK1 PBD block: -16%; G9a inh: 3.2µM*; JMJD2A Tudor inh: inconclusive; BAZ2B inh: inconclusive; HP1b chromo inh: inconclusive

Results for O=C(CSc1ccc(F)cc1)Nc1nnc(-c2ccco2)o1 ?
PI5P4Ka inh: -1; PLK1 PBD block: -14%; G9a inh: 1%[0.501 µM]; JMJD2A Tudor inh: inconclusive; BAZ2B inh: 35µM*; HP1b chromo inh: 38%

Results for CCN1C(=O)C(=CC=CN(C)c2ccccc2)SC1=S ?
PI5P4Ka inh: 4; PLK1 PBD block: 62%

Results for CCN(CC)S(=O)(=O)c1ccc(NC2c3ccccc3C(=O)N2Cc2ccco2)cc1 (stereo not drawn) ?
PI5P4Ka inh: 3; PLK1 PBD block: -10%; G9a inh: inconclusive; JMJD2A Tudor inh: -22%; BAZ2B inh: -25%; HP1b chromo inh: -5%

What do the screens show for `CCCCCCCCC(c1nc2cc(C)c(C)cc2[nH]1)n1c(=O)c(-c2ccccc2Br)nc2ccccc21` (stereo not drawn)?
PI5P4Ka inh: 1; PLK1 PBD block: -1%

Results for COCCCNCc1cc(C)n(-c2cc(S(=O)(=O)N3CCOCC3)ccc2N2CCCC2)c1C ?
PI5P4Ka inh: -6; PLK1 PBD block: -14%; JMJD2A Tudor inh: 79µM*; HP1b chromo inh: inconclusive

Results for N#CC1C(=O)NC(=O)C(C#N)C12CCCC2 (stereo not drawn) ?
PI5P4Ka inh: -51*; PLK1 PBD block: -4%

How did Cc1ccc(NS(=O)(=O)Cc2ccccc2)nc1 do in these assays?
PI5P4Ka inh: -7; PLK1 PBD block: -8%; G9a inh: 28µM*; JMJD2A Tudor inh: 1%; BAZ2B inh: -14%; HP1b chromo inh: 32%

How did Cc1csc(Nc2ccccc2C(F)(F)F)n1 do in these assays?
PI5P4Ka inh: 2; PLK1 PBD block: 0%; G9a inh: 24%[0.0925 µM]; JMJD2A Tudor inh: 1%; BAZ2B inh: inconclusive; HP1b chromo inh: 6%

What do the screens show for `C=C(C)Cn1c(-c2ccncc2)n[nH]c1=S`?
PI5P4Ka inh: 2; PLK1 PBD block: -12%; G9a inh: 14µM*; JMJD2A Tudor inh: 50µM*; BAZ2B inh: inconclusive; HP1b chromo inh: 8%

Results for Cc1cccc(NC(=O)c2ccccc2O)c1C ?
PLK1 PBD block: -1%; G9a inh: 3%[2.33 µM]; JMJD2A Tudor inh: -16%; BAZ2B inh: -9%; HP1b chromo inh: 28%

What do the screens show for `CCc1ccc(NC(=O)N(CCN2CCOCC2)Cc2ccc3c(c2)CCCN3CC)cc1`?
PLK1 PBD block: -14%; G9a inh: 32µM*; JMJD2A Tudor inh: 22µM*; BAZ2B inh: inconclusive; HP1b chromo inh: 28µM*

Results for O=C(Nc1ccc2nc(-c3cccs3)c(-c3cccs3)nc2c1)N1CCCC1 ?
JMJD2A Tudor inh: -9%; HP1b chromo inh: 54%

Results for Cc1ccc(C(=O)NNC(=O)CSc2nc(N)cc(N)n2)cc1 ?
PI5P4Ka inh: -11; PLK1 PBD block: 27µM*; G9a inh: -7%[59 µM]; JMJD2A Tudor inh: -17%[57.1 µM]; BAZ2B inh: 3%; HP1b chromo inh: inconclusive

Results for CNc1oc(-c2ccccc2)nc1C#N ?
PI5P4Ka inh: -4; PLK1 PBD block: -3%; G9a inh: -19%[12.7 µM]; JMJD2A Tudor inh: -10%; BAZ2B inh: -31%; HP1b chromo inh: 2%

How did CC(Oc1cc2oc(=O)c3c(c2cc1Cl)CCC3)C(=O)NCCCN1CCOCC1 (stereo not drawn) do in these assays?
PI5P4Ka inh: 0; PLK1 PBD block: 0%; G9a inh: -12%[59 µM]; JMJD2A Tudor inh: -4%; BAZ2B inh: 14%; HP1b chromo inh: 25%

How did CCCNc1c(NS(=O)(=O)c2ccc3c(c2)CCCC3)c(=O)oc2ccccc12 do in these assays?
PI5P4Ka inh: -3; PLK1 PBD block: -4%; JMJD2A Tudor inh: -12%; BAZ2B inh: -35%; HP1b chromo inh: 26%

Results for COc1ccc2[nH]cc(CCNC(=O)c3ccccc3Cl)c2c1 ?
PI5P4Ka inh: -1; PLK1 PBD block: -5%; G9a inh: 16%; JMJD2A Tudor inh: -32%; BAZ2B inh: -9%; HP1b chromo inh: -24%

Results for CC1CCN(CCCn2c(=S)[nH]c3ccccc3c2=O)CC1 ?
PI5P4Ka inh: 4; PLK1 PBD block: -6%; G9a inh: 3%[2.33 µM]; JMJD2A Tudor inh: -3%; BAZ2B inh: inconclusive; HP1b chromo inh: 47%

How did CCc1nnc(NC(=O)CSc2ccc(-c3ccc(-n4cccn4)cc3)nn2)s1 do in these assays?
PI5P4Ka inh: -1; PLK1 PBD block: -15%; G9a inh: 10µM*; JMJD2A Tudor inh: -4%; BAZ2B inh: 12%; HP1b chromo inh: 31%

Results for COc1cccc2c1OC(=O)CC2c1ccccc1C (stereo not drawn) ?
G9a inh: 1%

What do the screens show for `CCc1ccccc1NC(=O)N1CCN(c2nnc(C)c3c(C)n(-c4ccccc4)nc23)CC1`?
G9a inh: 12%[59 µM]; JMJD2A Tudor inh: -9%; BAZ2B inh: -8%; HP1b chromo inh: 1%

Results for CCOC(=O)c1c(Nc2ccc(C)cc2)nnc(-c2ccccc2)c1-c1ccccc1 ?
G9a inh: 2.2µM*; JMJD2A Tudor inh: inconclusive; BAZ2B inh: inconclusive; HP1b chromo inh: -18%

What do the screens show for `Cc1oc(-c2ccc(Cl)cc2)nc1CS(=O)CC(=O)NCc1ccccc1` (stereo not drawn)?
PI5P4Ka inh: -13; PLK1 PBD block: -19%; G9a inh: -12%; JMJD2A Tudor inh: 2%; BAZ2B inh: 0%; HP1b chromo inh: 49%

Results for Cc1nc(C(F)(F)F)c(C(=O)N/N=C(\N)c2cccnc2)s1 ?
PI5P4Ka inh: -1; PLK1 PBD block: -4%; G9a inh: 29%; JMJD2A Tudor inh: 28µM*; BAZ2B inh: 79µM*; HP1b chromo inh: 10%

How did Cc1cc(=O)[nH]c(N/N=C/c2ccc(F)cc2)n1 do in these assays?
PI5P4Ka inh: 4; PLK1 PBD block: -15%; G9a inh: inconclusive; JMJD2A Tudor inh: -20%; BAZ2B inh: 1%; HP1b chromo inh: 16%

How did COc1cccc(C2CC(c3ccc(Br)cc3)=NN2C(=O)c2ccncc2)c1OC (stereo not drawn) do in these assays?
PI5P4Ka inh: -4; PLK1 PBD block: -4%; G9a inh: 36%[59 µM]; JMJD2A Tudor inh: inconclusive; BAZ2B inh: 32µM*; HP1b chromo inh: -3%

What do the screens show for `Cc1cccc(CNC(=O)Cn2nc(C)n3c(cc4cc(F)ccc43)c2=O)c1`?
G9a inh: 7%[59 µM]; JMJD2A Tudor inh: 0%; BAZ2B inh: 2%; HP1b chromo inh: 28%
